# From PubChem
# An excerpt weighted towards active compounds, which were near 21% of everything screened.
# Pf growth 96h: Primary qHTS for delayed death inhibitors of the malarial parasite plastid, 96 hour incubation. Potency, µM (highest dose often 28.7 µM), inactives show top-dose activity change, negative = inhibition, usual class: inhibitors. P. falciparum luciferase reporter growth, 96 h. 320,000 compounds, 6.9% hits; further: potency means the concentration at half of the fitted maximal effect; on the % scale 0 is the no-effect control and ±100 the full control effect
#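 Infected RBCs, 2% Hct / 0.05% parasitemia final; luciferase-reporter P. falciparum; cpd 96 h, 37 C, 5% CO2; luciferase detection reagent; luminescence.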
# Pf growth 48h: Primary qHTS for delayed death inhibitors of the malarial parasite plastid, 48 hour incubation | P. falciparum luciferase growth in erythrocytes, 48 h | Potency, µM (doses to about 28.7 µM), for inactives: top-dose activity change, negative = inhibition, most hits filed as inhibitors | 310,000 compounds, 5.9% hits | AID 504832, 2011; further: potency means the concentration at half of the fitted maximal effect; on the % scale 0 is the no-effect control and ±100 the full control effect
#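 Growth was read as firefly luciferase luminescence after a 48 h, 37 C, 5% CO2 exposure of compounds to reporter-bearing P. falciparum cultures (0.1% parasitemia, 2% hematocrit final) in Albumax-supplemented RPMI 1640.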
# AMA1-RON2 inh: qHTS for Inhibitors of AMA1-RON; Towards Development of Antimalarial Drug Lead: Primary Screen | Plasmodium falciparum AMA1 (3D7) - RON2 peptide interaction | AlphaScreen AMA1-biotinylated RON2 peptide binding | Potency, µM (highest dose often 58.2 µM), for inactives: at the top dose activity change, negative = inhibition, most hits filed as inhibitors | 360,000 compounds, 0.2% hits | AID 720542, 2013;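 further: potency means the concentration at half of the fitted maximal effect; 0% = vehicle wells and -100% = peptide control; nearly all actives have a fitted effect of over 45% in size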
#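 AMA1 (3D7) with his tag at 25 nM final met compounds first, then biotinylated RON2 peptide at 25 nM; detection used donor plus acceptor beads, 10 µg/mL apiece, read by AlphaScreen after 30 min at room temperature.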
# HCV inhibitor: qHTS Assay for Inhibitors of Hepatitis C Virus (HCV). Potency, µM (top dose mostly 41.8 µM), without a hit: at the top dose activity change, negative = inhibition, usual class: inhibitors. Huh7.5.1 HCVcc-Cre infection, luciferase reporter, 44 h. AID 651820, 2012. 340,000 compounds, 3.4% hits; further: potency means the concentration at half of the fitted maximal effect; on the % scale 0 is the no-effect control and ±100 the full control effect
#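 Whole-lifecycle infectious HCVcc-Cre system; cells 1,000/well, compound then virus (~0.5 moi) added 4 h after plating, 44 h culture. Luciferase read 15 sec following 15 min substrate incubation, room temp.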
# Shiga inhibitor: A qHTS for Small Molecule Inhibitors of Shiga Toxin | Vero cells, Shiga toxin protein synthesis inhibition reporter | inhibition, % at 38.7 µM | 290,000 compounds, 9.2% hits; in the data active means inhibition mostly above about 28%, no sharp cut-off; inactive means mostly below about 43%; further: 0% is about no effect
# Cycloheximide cs: Cycloheximide Counterscreen for Small Molecule Inhibitors of Shiga Toxin | max response, % | AID 2314, 2010 | cell reporter, cycloheximide protein synthesis inhibition counterscreen | 300,000 compounds, 12% hits; in the data active means max response mostly above about 13%, no sharp cut-off; inactive means mostly below about 14%; further: read at 38.3 µM for the half of the compounds with a filed dose; 0% is about no effect
# An asterisk follows results filed as active; ? = inconclusive; . = no result given; + = active, no number; [ ] = another dose, or the depositor's remark. Unless noted, the call rests on the fitted dose curve; in most records, active means well fitted curve in the direction sought with a large enough effect; inconclusive means small, poorly fitted or top-dose-only effect, or another doubt; inactive means no such curve, though single readings can be large; an effect the other way counts as inactive or inconclusive.
SMILES,Pf growth 96h,Pf growth 48h,AMA1-RON2 inh,HCV inhibitor,Shiga inhibitor,Cycloheximide cs
Cc1ccc(S(=O)(=O)N(C)CC(=O)OCc2nnc(-c3ccccc3)o2)cc1,9.2%,7.8%,0.5%,15.4%,32.7,7.8
N#Cc1ccccc1NC(=O)c1ccc2c(c1)OCCO2,7.7%,156.0%,-4.6%,1.9%,99.0*,31.2*
CCn1c2ccccc2c2cc(NC(=O)CSc3nnc(-c4ccc(OC)c(OC)c4)n3N)ccc21,?,?,-1.0%,3.0%,-7.1,-1.4
CCC1CCc2sc(C(=O)OCC(=O)N(CCOC)c3c(N)n(Cc4ccccc4)c(=O)[nH]c3=O)cc2C1 (centres undefined),10.4µM*,?,8.7%,?,.,.
CC(C)Cc1nnc(NC(=O)c2ccc(-n3cncn3)c([N+](=O)[O-])c2)s1,.,.,-2.4%,.,.,.
Cc1oc(-c2cccc3ccccc23)nc1CN1CCN(c2ncnc3ccccc23)CC1,1.3%,?,-20.6%,10µM*,-6.0,5.9
Cc1cccc(-n2c(O)c(C=NC3CCS(=O)(=O)C3)c3ccccc3c2=O)c1C (centres undefined),-7.6%,-8.6%,-16.7%,11.1%,-7.1,8.9
CC(C)NC(=NCc1ccc(Cl)cc1Cl)Nc1ccccc1,?,.,-0.7%,?,-9.4,-3.8
COc1ccc(Cc2nnc(NC(=O)Nc3ccccc3F)s2)cc1,-17.2%,28.1%,3.0%,3.4%,.,-2.8
COc1cc(-c2nnc(-c3cc(OC)c(OC)c(OC)c3)o2)cc(OC)c1OC,4.2%,?,3.4%,?,21.0,-2.9
COc1cccc(-c2cc(C(=O)N3CCCCCC3)no2)c1,?,147.5%,13.2%,12.4%,54.1*,37.1*
COc1ccc(C(CNC(=O)c2oc3ccc(OC)cc3c2C)N2CCCC2)cc1 (centres undefined),9.28µM*,8.28µM*,-16.2%,?,.,.
O=C(c1cc(-c2ccc(Cl)c(Cl)c2)on1)N1CCOCC1,?,213.0%,26.0%,?,45.4*,17.0*
O=C(NC1CC2CCCC(C1)N2Cc1cccs1)c1ccc([N+](=O)[O-])cc1 (centres undefined),6.3%,9.0%,.,.,-4.5,-3.2
CCOC(=O)C1(C)CCCN1C(=O)c1sccc1C (centres undefined),.,.,19.1%,.,.,.
O=C(OCc1ccccc1)c1cn(-c2ccccc2)nc1-c1ccncc1,9.28µM*,?,-6.9%,17.2%,7.4,4.7
CC(=O)c1cccc(NC(=S)NC(=O)c2cccc(Cl)c2)c1,-2.3%,151.0%,20.0%,-23.8%,+,30.1*
Nc1ncnc2nc(SCCN3CCCCC3)[nH]c12,8.9%,-7.3%,12.0%,23.0%,-5.5,-2.7
COc1ccc(-c2nc3ccccc3nc2-c2ccccc2)cc1OC,?,?,-1.5%,?,-3.6,-1.3
COc1ccc(C(CNC(=O)c2oc3ccc(Br)cc3c2C)N2CCCCC2)cc1 (centres undefined),-102.9%,?,-2.5%,12.6µM*,4.6,7.1
Cc1cc(C)c(/C=N/NC(=O)c2nnn(-c3nonc3N)c2CN2CCC(C)CC2)c(C)c1,-54.3%,?,34.5%,?,-10.9,-2.1
Cc1ccn2c(=O)nc(SCC(=O)NCCc3ccccc3)nc2c1,7.2%,12.5%,-0.4%,-5.5%[8.37 µM],.,.
COc1cccc(-c2nn[nH]n2)c1O,-19.6%,7.0%,65.5%,16.7%,-5.5,-2.8
Cc1cc(C(=O)OCn2nnc3ccccc3c2=O)c(C)n1-c1ccccc1,1.85µM*,?,-8.5%,?,68.9*,61.6*
O=C(Nc1cccc(S(=O)(=O)c2cccc(NC(=O)C3CC3)c2)c1)C1CC1,11.2%,?,4.6%,5.62µM*,-5.9,-1.2
SMILES,Pf growth 96h,Pf growth 48h,AMA1-RON2 inh,HCV inhibitor,Shiga inhibitor,Cycloheximide cs
COc1ccc(-n2c(COc3ccc(Cl)cc3)nnc2SCc2ccc(C#N)cc2)cc1,.,?,-7.7%,?,-0.3,-2.0
CC(C)(C)NC(=O)CCSc1nnc(-c2ccco2)o1,3.7%,50.9%,-5.3%,22.7%,37.2,27.0*
COc1ccc(C2/C(=C(/O)c3ccc(Br)cc3)C(=O)C(=O)N2C)cc1 (centres undefined),0.928µM*,0.0%,3.8%,14.7%,5.5,-2.0
Cn1c(SCC(=O)Nc2ccc(N3CCOCC3)c(Cl)c2)nnc1C(O)c1ccccc1 (centres undefined),20.9%,?,-6.4%,-4.4%,-10.0,-1.6
CCCn1c(=O)[nH]c(=O)c2c1nc(-c1cccs1)n2CCOC,-20.5%,5.3%,5.0%,13.4%,-5.9,2.9
COc1cccc(-c2ccc(NC(=O)C3CCCN(Cc4nccn4C)C3)cc2)c1 (centres undefined),13.1µM*,?,33.9%,?,35.1*,22.2*
O=C1N/C(=N/S(=O)(=O)Cc2ccccc2)S/C1=C/c1ccc2c(c1)OCO2,0.9%,-26.6%,0.0%,-3.7%,-13.3,-2.6
Cc1cc(C(=O)CSc2nnc(Nc3ccccc3)s2)c(C)n1CC1CCCO1 (centres undefined),10.8%[5.75 µM],.,-10.0%,?,1.6,-2.5
CCOC(=O)C1=C(CSc2nc3c(cc2C#N)CN(C)CC3)OC(N)=C(C#N)C1c1ccc(Cl)cc1 (centres undefined),?,?,?,12.6µM*,2.7,-1.7
COc1ccc(S(=O)(=O)Nc2c(NC3CCCCC3)c3ccccc3oc2=O)cc1OC,?,-15.3%,0.6%,-7.4%,3.4,-2.5
Cc1ccc2c(C)c(C(=O)N(Cc3ccncc3)CC3CCCO3)oc2c1C (centres undefined),5.4%,6.5%,-8.1%,?,-21.9,-2.2
CC(=O)N(c1ccc2oc(=O)sc2c1)S(=O)(=O)c1ccccc1,15.2%,-16.9%,-14.5%,-10.1%,-1.4,-3.5
CCCC1SCC(C)(C)NC1=O (centres undefined),.,.,-0.5%,15.2%,.,.
CC(=O)c1cccc(NC(=S)NC(=O)c2cncc(Br)c2)c1,0.0%,57.3%,58.7%,13.7%,31.4,20.4*
Nc1ccccc1C(=O)C[C@H](N)C(=O)O,.,.,34.1%,4.9%,.,.
CC(C)c1ccc(NC2=CC(=O)CC(C)(C)C2)cc1,4.65µM*,-24.9%,-2.4%,?,28.9,18.9
CCCCc1nnc(NC(=O)Cc2ccc(OC)c(S(=O)(=O)N3CCOCC3)c2)s1,?,10.4µM*,26.0%,3.0%,.,.
Cn1c(N)c(C(=O)COC(=O)C2(c3ccccc3F)CCCC2)c(=O)n(C)c1=O,-18.5%,-26.4%,-3.4%,-23.7%,18.0,0.2
O=C(Nc1nnc(-c2ccccc2Cl)o1)c1nc2ccccc2s1,33.2%,24.3%,133.9%,13.8%,22.5*,14.1*
C[C@@]12CCC=C[C@H]1[C@H](c1ccc3ccccc3c1)N(Cc1ccccc1)C2=O,9.28µM*,?,-3.8%,?,-9.4,-2.2
